# High-throughput results (PubChem)
# H9c2 TAG inh – reduces triacylglycerol accumulation in H9c2 cells. hit rate 0.66% among 230,000. AID 651582. inhibition, % at 12.5 µM. Nile Red lipid (TAG) fluorescence; cells loaded with 200 µM oleic acid;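 active = pattern-corrected inhibition of lipid staining of at least 50% with the nuclear-stain viability signal not falling by more than 50%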;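 also: 0% = DMSO wells and 100% = triacsin C control wells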
# NadD inh – inhibitors of Staphylococcus aureus NadD. purified NadD enzyme, colorimetric absorbance read-out. inhibition, % at 20 µM. hit rate 0.78% among 360,000. AID 602399; in the data active = inhibition above about 26%
# MPTP inh – blocks calcium-induced mitochondrial swelling. isolated mouse mitochondria, Ca2+ swelling absorbance, 30 min. inhibition, % at 10 µM. hit rate 1.4% among 360,000. AID 602449;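 active = inhibition of 50% or more, scaled per plate between neutral and stimulator controls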;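 also: 0% = DMSO wells given calcium and 100% = 1 mM EGTA wells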
# aDG glyco act – alpha-DG glycosylation activation; Pro5-aDG cells, alpha-DG glycosylation AlphaScreen (IIH6); 0% Pro5, 100% B10-LARGE cell signal; activation, % at 10 µM; AID 624168; hit rate 0.22% among 360,000;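 active = activation of at least 8% versus controls, or a plate z-score of at least 8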;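 also: Pro5 are CHO cells carrying HIG-tagged alpha-DG that lacks glycosylation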
# MPTP counter – Rhodamine 123 counter-screen of mitochondrial pore hits | shares compounds with MPTP inh | isolated mitochondria, membrane potential, Rhodamine 123 fluorescence | inhibition, % at 10 µM | hit rate 78% among 5,000 | AID 624504; in the data active = inhibition above about 22%;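 also: 0% = DMSO vehicle and 100% = positive control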
# MPTP abs DR – dose response confirmation of mitochondrial permeability transition pore inhibitors; IC50, µM; hit rate 58% among 780; isolated mitochondria swelling, absorbance; shares compounds with MPTP inh; in the data active = IC50 below about 20 µM
# MPTP counter DR – counter-screen for mitochondrial permeability transition pore inhibitors, dose response; IC50, µM; hit rate 49% among 780; shares compounds with MPTP inh; AID 651564; isolated mitochondria counterscreen, fluorescence read-out; in the data active = IC50 below about 80 µM
# * = called active by the depositor; i = inactive; . = no result given. Sampled rows, rich in hits. Any-hit rate of the full collection: about 2.7%.
SMILES,H9c2 TAG inh,NadD inh,MPTP inh,aDG glyco act,MPTP counter,others
CS(=O)(=O)c1ccc(Cl)c(NC(=O)CCN2C(=O)C3CC=CCC3C2=O)c1 (configuration not stated),-2,1,-1,0,.,
CCn1cc(CN2CCC(C(=O)Nc3cccc(-c4cccc(F)c4)c3)CC2)cn1,6,-8,0,1,.,
O=[N+]([O-])c1ccc(S(=O)(=O)Nc2nc3ccccc3nc2Nc2ccccc2)cc1,.,21,106*,0,86*,
COc1ccc([N+](=O)[O-])cc1NC(=O)CSc1ccc2ccccc2c1,.,-8,62*,5,31*,
CCn1cc(Cl)c(C(=O)Nc2ccccc2C(N)=O)n1,-10,2,0,0,.,
CCCc1ccc(S(=O)(=O)N/N=C\c2ccc3c(c2)OCO3)cc1,-5,-2,1,0,.,
COc1ccc(C2(c3ccc(OC)cc3)NC(=O)N(CC(=O)Nc3cc(C)ccc3OC)C2=O)cc1,28,9,-1,0,.,
CCN1/C(=C\c2ccc3cc(C)ccc3[n+]2CC)Sc2cc(C)c(C)cc21,-60,22,85*,3,85*,
COCCOc1cc(Nc2nnc(C(F)(F)F)s2)c(Cl)cc1Cl,46,0,80*,1,90*,
Cc1cccn2c(=O)c3cc(C(=O)NC4CCCCC4)c(=N)n(Cc4ccc(F)cc4)c3nc12,.,14,2,1,.,
Cc1ccc(F)cc1C(=O)N1CCCC(c2cc(C(=O)NCc3ccc(F)cc3)no2)C1 (configuration not stated),8,-1,0,0,.,
CCOC(=O)[C@]12CCCC=C1N(Cc1ccc(Cl)cc1Cl)C(=O)[C@H](CC(=O)N1CCOCC1)C2,.,-8,0,0,.,
Cc1ccc(Oc2ccc(C(=O)NCc3ccncc3)cc2)cc1,-19,3,88*,6,75*,
CCOc1cc(NC(=O)C2CC2)c(OCC)cc1NC(=O)c1cccc(F)c1,.,-17,106*,0,0,MPTP abs DR=>100;MPTP counter DR=>80
O=C(Cc1ccc([N+](=O)[O-])cc1)Nc1cc(C(F)(F)F)cc(C(F)(F)F)c1,-28,5,77*,1,98*,
COC(=O)[C@@H](CC(C)C)NS(=O)(=O)N(Cc1ccccc1)[C@@H](CC(C)C)C(=O)OC,20,-8,-2,0,.,
CC(C)c1ccc(CNc2c([N+](=O)[O-])c(=O)oc3ccccc23)cc1,.,-2,87*,0,94*,
CC1CCCCC1NC(=S)Nc1ccc(Cl)cc1Cl (configuration not stated),-9,-2,93*,0,87*,
CCOC(=O)c1sc(NC(=O)CCN2CCN(C)CC2)c(C(=O)OCC)c1C,13,-12,69*,0,-6,MPTP abs DR=13*;MPTP counter DR=>80
O=S(=O)(NCCN1CCOCC1)c1ccc2ccccc2c1,-8,-3,-1,0,.,
C=CCS/C(N)=N\N=C\c1cc(Br)cc([N+](=O)[O-])c1O,6,6,53*,0,51*,
C/C(=N\NC(=O)c1ccccc1O)C1C(=O)c2ccccc2C1=O,10,3,64*,0,70*,
COC(=O)/C=C1\SC(=NC(=O)c2cccc(Cl)c2)NC1=O,.,6,60*,0,37*,
CCc1ccccc1Nc1ccc(C(=O)O)cc1N,8,7,62*,0,-4,MPTP abs DR=i;MPTP counter DR=>80
CCCNC(=O)C1(C)CCCN(Cc2ccc3ccccc3c2)C1 (configuration not stated),2,0,-1,0,.,
SMILES,H9c2 TAG inh,NadD inh,MPTP inh,aDG glyco act,MPTP counter,others
CN1CCN(CCCNC(=O)CCN2C(=O)COc3ccccc32)CC1,.,-5,-1,0,.,
COc1cc2c(cc1NC(=S)Nc1cccc3ccccc13)oc1ccccc12,.,20,0,0,.,
COCCOC(=O)c1[nH]c2c(c1C)C(=O)CC(c1cccs1)C2 (configuration not stated),44,-7,4,0,.,
Cc1ccc(NC(=O)CCS(=O)(=O)c2ccc3nc(C)sc3c2)c(C)c1,.,1,-1,0,.,
Cc1cc(Cl)c(S(=O)(=O)N2CCSCC2)cc1OCC(=O)NC1CCCCC1,-22,4,86*,3,85*,
COc1ccc(OCC(=O)Nc2ccc(Cl)cc2)cc1,4,-6,-1,0,.,
O=C(Nc1ccc(F)cc1)Nc1csc2ccccc12,-13,-9,75*,0,91*,
Cn1cc(CNCc2cn(C)nc2-c2ccc(C3CCCCC3)cc2)cn1,10,-8,92*,0,-6,MPTP abs DR=8.8*;MPTP counter DR=71*
CC(C)N1CCc2c(sc(NC(=O)c3cc(-c4cccs4)nc4ccccc34)c2C(N)=O)C1,30,20,83*,0,-29,
Nc1nc(=O)n(C2CCCO2)cc1Br (configuration not stated),8,-2,0,0,.,
O=C(NCCSCc1ccco1)Nc1cccc(Cl)c1,.,-4,79*,0,79*,
S=C(NCc1ccccc1)NCc1cccc(CNC(=S)NCc2ccccc2)c1,.,4,84*,0,78*,
O=C(Nc1ccccc1)Nc1cccc(C(F)(F)F)c1,-18,-2,96*,1,97*,
CC(C)C[C@@H](CN1CCC[C@@H]1CN1C(=O)C(=O)NC[C@@H]1Cc1ccccc1)N1C[C@H](Cc2ccc(O)cc2)N(CC2CCCCCC2)C(=O)C1=O,-3,24,0,0,.,
Cc1ccc(-c2cc(C(=O)Nc3cccnc3)[nH]n2)c(O)c1C,7,-3,62*,0,71*,
COC(=O)c1ccc2c(c1)C(C)(C)C(/C=C/c1ccccc1O)=[N+]2C,.,21,75*,0,-22,
O=C(Nc1ccccc1Br)C1CCC(=O)N1Cc1ccccc1Cl (configuration not stated),12,-9,66*,0,78*,
O=C(O)c1ccc(CNC(=O)c2ccc3c(c2)C(=O)N(Cc2cccnc2)C3=O)cc1,-29,-5,0,0,.,
CCC(C)c1ccccc1NC(=S)NC(=O)c1ccco1 (configuration not stated),.,2,-2,0,.,
Cc1ccc(NC(=O)C(C)N=C2NS(=O)(=O)c3ccccc32)cc1F (configuration not stated),4,-8,87*,0,88*,
c1ccc2c(c1)OCC(CNc1ncnc3sccc13)O2 (configuration not stated),.,-1,99*,5,103*,
CCN1/C(=C/c2ccc3cc(C)ccc3[n+]2CC)Sc2ccc3sccc3c21,-109,44*,80*,0,87*,
Cc1ccc2c(c1)c1c(n2CC(O)CNC(C)(C)C)CCCC1 (configuration not stated),46,1,70*,0,-18,MPTP abs DR=13*;MPTP counter DR=>80
CNc1ncnc2c1ncn2[C@H]1CN(CCN2CCOCC2)C[C@@H](CO)O1,-8,6,-2,0,.,
CCOc1ccc2nc(NC(=O)c3cccc(N4C(=O)CCC4=O)c3)sc2c1,17,-25,0,0,.,
COc1ccc(CNC(=O)C2Cc3c(-c4ccc5c(c4)OCO5)ccnc3O2)cc1OC (configuration not stated),21,6,0,0,.,
S=C(NCc1ccncc1)Nc1ccccc1,-1,0,-1,1,.,
